40 compounds from PubChem BioAssay can be followed below.

Values joined by “and” are separate entries in the source; they are usually repeats but may differ in a detail not shown here. Identical values can stand only once. A number with no mark means an inactive call.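 The calls were made as follows: active = compounds killing one labelled cell type while sparing the other, by normalised counts and ratio limits, not self-fluorescent; inactive = the rest.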

This assay in a line: differential killing of epithelial or mesenchymal cells, primary screen, imaging, PC-3E GFP, TEM4-18 mCherry, co-culture (AID 1345086).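 Also: normalised mesenchymal count divided by normalised epithelial count so high means epithelial killing; cells exposed to compound for 72 h before imaging.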 The conditions noted are these: imaging cell counts, at 1 µM, actives lie on both sides, counts scaled to control wells, 1 = unselective.
As to `C[n+]1cc2c3c(ccc2c2ccc4cc5c(cc4c21)OCO5)OCO3`, the red/green cell ratio (normalised) is 1.2.
The value for `CCN(CC)CCNC(=O)c1ccc(NC(C)=O)cc1` was 1.26.
With `CCCCC1(COC(=O)CCC(=O)O)C(=O)N(c2ccccc2)N(c2ccccc2)C1=O`, the red/green cell ratio (normalised) is 0.91.
For `CCC(=O)O[C@H]1[C@H](O[C@@H]2[C@@H](C)[C@H](O[C@H]3C[C@@](C)(OC)[C@@H](O)[C@H](C)O3)[C@@H](C)C(=O)O[C@H](CC)[C@@](C)(O)[C@H](O)[C@@H](C)C(=O)[C@H](C)C[C@@]2(C)O)O[C@H](C)C[C@@H]1N(C)C`, the red/green cell ratio (normalised) is 1.04.
The value for `CO/N=C1\CN(c2nc3c(cc2F)c(=O)c(C(=O)O)cn3C2CC2)CC1CN` (stereo not given) was 0.94; that for `Cc1c(NC(=O)c2cccnc2)c(=O)n(-c2ccccc2)n1C` was 1.04.
The value for `CCOc1ccc(NC(C)=O)cc1` was 1.26.
`Cc1c[nH]c2ccccc12`: the red/green cell ratio (normalised) was 0.99.
Turning to `CC1(C)S[C@@H]2[C@H](NC(=O)C(C(=O)O)c3ccccc3)C(=O)N2[C@H]1C(=O)O` (stereo not given in full), the red/green cell ratio (normalised) is 1.24.
`Nc1ccc(S(=O)(=O)Nc2ccc(Cl)nn2)cc1`: the red/green cell ratio (normalised) is 1.19.
The value for `O=C(O)c1cc(O)c(O)c(O)c1` was 0.96; that for `Cc1c(Nc2ncccc2C(=O)O)cccc1C(F)(F)F` was 1.03 and 0.93.
Take `CCN(CC)CCOC(=O)C(c1ccccc1)c1ccccc1`: the red/green cell ratio (normalised) was 1.2.
As to `C/C=C1\[C@H]2C=C(C)C[C@]1(N)c1ccc(=O)[nH]c1C2`, the red/green cell ratio (normalised) is 1.22.
In the case of `CCCC(C(=O)OCCN(CC)CC)(c1ccccc1)c1ccccc1`, the red/green cell ratio (normalised) was 1.41.
On to `O=c1[nH]cnc2nc[nH]c12`, for which the red/green cell ratio (normalised) is 1.25.
As for `CCN(CC)CCNC(=O)c1cc(Br)c(N)cc1OC`, the red/green cell ratio (normalised) was 0.92.
The value for `COc1ccc(NS(=O)(=O)c2ccc(N)cc2)nn1` was 1.05.
In the case of `Cc1ccc(C(C)C)cc2c(C)ccc1-2`, the red/green cell ratio (normalised) was 0.74.
Then `Nc1ccc(C(=O)NCC(=O)O)cc1`, with 1.12; and `CN(C)C(=O)Oc1cccc([N+](C)(C)C)c1`, with 1.18.
The value for `Oc1c(Cl)cc(Cl)cc1Sc1cc(Cl)cc(Cl)c1O` was 0.99; that for `COc1ccc(C(=O)c2ccccc2)c(O)c1` was 0.94.
As for `Nc1nc2c(c(=O)[nH]1)N(C=O)C(CNc1ccc(C(=O)N[C@@H](CCC(=O)O)C(=O)O)cc1)CN2` (stereo not given in full), the red/green cell ratio (normalised) is 1.45.
The value for `C[N+](C)(C)CCCCCC[N+](C)(C)C` was 0.92.
On to `NC(=NCCCCCCN=C(N)/N=C(\N)Nc1ccc(Cl)cc1)/N=C(\N)Nc1ccc(Cl)cc1`, for which the red/green cell ratio (normalised) is 1.05.
For `O=C1c2ccccc2C(=O)C1c1ccccc1`, the red/green cell ratio (normalised) was 1.05.
Regarding `CCO/C([O-])=N/c1c[n+](N2CCOCC2)no1`, the red/green cell ratio (normalised) is 0.9.
As to `O=C1c2c(O)cccc2Cc2cccc(O)c21`, the red/green cell ratio (normalised) was 0.95.
In the case of `Cc1cccc(C(=O)O)c1O`, the red/green cell ratio (normalised) was 1.
The value for `O=C(O)[C@@H]1[C@H]2C[C@H]3c4[nH]c5ccccc5c4CCN3C[C@@H]2CC[C@@H]1O` was 1.08; that for `CC(C)NNC(=O)c1ccncc1` was 0.73.
For the compound `C[N+]1(CCCCC[N+]2(C)CCCC2)CCCC1`, the red/green cell ratio (normalised) is 0.92.
The value for `CC(=O)Oc1cccc(O)c1` was 1.21.
For the compound `C=CCc1ccccc1OCC(O)CNC(C)C` (stereo not given), the red/green cell ratio (normalised) is 1.
As to `NC(CS)C(=O)O` (stereo not given), the red/green cell ratio (normalised) was 0.99.
`CCOC(=O)NNc1nncc2ccccc12`: the red/green cell ratio (normalised) is 0.96.
For the compound `Cc1nc2n(c(=O)c1CCN1CCC(c3noc4cc(F)ccc34)CC1)CCC[C@H]2O`, the red/green cell ratio (normalised) is 1.17.
Regarding `CN1CCCN=C1COC(=O)C(O)(c1ccccc1)C1CCCCC1` (stereo not given), the red/green cell ratio (normalised) was 1.18.
For `CC1CCC(NC(=O)N(CCCl)N=O)CC1` (stereo not given), the red/green cell ratio (normalised) is 1.17.
